Hits are enriched below; roughly 19% of the tested compounds scored in any of these assays.
TGFb SMAD3 inh: TGF-b pathway inhibition | HepG2 CAGA-GFP TGF-b/SMAD3 reporter, GFP fluorescence, 18 h; TGF-beta stimulated, 500 pg/mL final | Potency, µM (top dose mostly 46.1 µM), without a hit: at the highest dose activity, negative = inhibition, hits mostly inhibitors | 410,000 compounds, 1.2% hits | AID 588855; also: potency is read from the fitted curve at half-maximal effect; % is scaled to controls: 0 for no effect and ±100 for the full control effect; nearly all actives have a fitted effect of over 65% in size
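Inhibition was scored as loss of TGF-beta-induced (500 pg/mL final, 18 hours, 37 degrees C) GFP in HEPG2 cells carrying a CAGA-GFP reporter, in DMEM with 1% FBS. Well GFP was summed per cell; Activity was normalised to unstimulated and stimulated DMSO wells, then concentration-response fitting.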
IL1B secr inh: inflammasome signaling inhibition, IL-1 beta readout; THP-1 LPS/ATP IL-1B secretion, AlphaLISA, 16 h; stronger effect = lower value; activity change, % at 57.5 µM; 360,000 compounds, 4.7% hits; AID 743279; in the data active = activity change below about -50%; inconclusive = mostly about -30% to -49%; also: % is scaled to controls: 0 for no effect and ±100 for the full control effect
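Secreted IL-1B measured by AlphaLISA bead assay after 16 h compound exposure of THP-1 cells; compounds (final up to 57.5 uM) added 1 h before LPS (250 ng/mL) and ATP (1.25 mM) stimulation; lower signal means less secretion.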
DT40 TDP1 CPT: growth inhibition of DT40 Tdp1-/-;hTDP1 cells with camptothecin (screen for TDP1 inhibitors); chicken DT40 Tdp1-/-;hTDP1 cells + 20 nM CPT, ATP luminescence, 48 h; Potency, µM (highest dose often 46.2 µM), without a hit: at the highest dose activity change, negative = growth inhibition, usual class: inhibitors; 420,000 compounds, 12% hits; AID 686979; also: potency is read from the fitted curve at half-maximal effect; % is scaled to controls: 0 for no effect and ±100 for the full control effect; nearly all actives have a fitted effect of over 55% in size
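Chicken DT40 Tdp1-/- cells complemented with human TDP1, 400 cells/well, exposed to compounds plus 20 nM camptothecin for at least 48 h at 37 C; viability read as ATP content by CellTiter-Glo luminescence.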
HepG2 viability: counter-screen for TGF-b inhibitors: cytotoxicity in HepG2 cells; 410,000 compounds, 0.76% hits; AID 588856; HepG2 CAGA-GFP viability, ATP luminescence, 18 h; Potency, µM (top dose mostly 46.1 µM), inactives show at the top dose activity change, negative = cytotoxicity, most hits filed as cytotoxic; also: potency is read from the fitted curve at half-maximal effect
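HepG2 CAGA-GFP cells (1000/well, DMEM with 1% FBS) received compound, then TGF-beta at 500 pg/mL final, and were incubated 18 hours at 37 degrees C. Viability was read by CellTiter-Glo luminescence. Media-only wells were set as complete cell-killing and DMSO as no toxicity.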
TDP1 inh: inhibitors of human tyrosyl-DNA phosphodiesterase TDP1; Q9NUW8; recombinant TDP1, AlphaScreen DNA substrate cleavage; Potency, µM (series often up to 130 µM), for inactives: top-dose activity change, negative = inhibition, actives largely listed as inhibitors; 350,000 compounds, 0.28% hits; AID 485290; also: potency is read from the fitted curve at half-maximal effect; % is scaled to controls: 0 for no effect and ±100 for the full control effect; nearly all actives have a fitted effect of over 40% in size
Target sequence (Q9NUW8 whole entry, looked up): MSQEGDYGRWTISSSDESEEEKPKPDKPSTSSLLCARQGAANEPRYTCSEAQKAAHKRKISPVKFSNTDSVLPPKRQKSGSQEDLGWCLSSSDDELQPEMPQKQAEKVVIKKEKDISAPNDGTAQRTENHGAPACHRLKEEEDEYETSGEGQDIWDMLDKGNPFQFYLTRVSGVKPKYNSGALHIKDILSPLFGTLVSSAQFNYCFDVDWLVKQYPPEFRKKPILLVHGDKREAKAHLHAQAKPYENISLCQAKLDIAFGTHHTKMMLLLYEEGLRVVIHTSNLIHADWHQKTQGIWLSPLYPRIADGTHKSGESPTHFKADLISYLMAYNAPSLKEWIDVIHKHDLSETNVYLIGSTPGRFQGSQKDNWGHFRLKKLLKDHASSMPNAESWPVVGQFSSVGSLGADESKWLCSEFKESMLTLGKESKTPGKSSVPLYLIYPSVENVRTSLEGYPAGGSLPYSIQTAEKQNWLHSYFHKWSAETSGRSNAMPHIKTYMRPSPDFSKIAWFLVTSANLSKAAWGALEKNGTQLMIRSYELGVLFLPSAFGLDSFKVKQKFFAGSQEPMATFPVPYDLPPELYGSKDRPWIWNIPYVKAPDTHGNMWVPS
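Here, a 5' biotin and 3' phosphotyrosine-FITC DNA oligonucleotide reports Tdp1 activity: intact substrate bridges AlphaScreen beads, while cleavage leaves a 3' phosphate and drops signal. All incubations at room temperature.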
TDP1 cell noCPT: qHTS for Inhibitors of human tyrosyl-DNA phosphodiesterase 1 (TDP1): qHTS in cells in absence of CPT; DT40 Tdp1-/- hTDP1 cells, no CPT, ATP luminescence, 48 h; AID 686978, 2013; Potency, µM (titrated, usually from 46.2 µM), without a hit: at the highest dose activity change, negative = growth inhibition, usual class: inhibitors; 420,000 compounds, 15% hits; also: potency is read from the fitted curve at half-maximal effect; % is scaled to controls: 0 for no effect and ±100 for the full control effect; nearly all actives have a fitted effect of over 55% in size
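Growth kinetics read by CellTiter-Glo luminescence after ≥48 hr at 37 °C. Cells: DT40 Tdp1-/- stably carrying human TDP1, 400 per well, compound exposure in the absence of CPT (DMSO vehicle).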
An asterisk follows results filed as active; ? = inconclusive; / = no result given; ! = a repeat was not active; [ ] = remark or other dose. Unless noted, calls follow the shape of the dose curve; as a rule, active = well fitted curve in the direction sought with a large enough effect; inconclusive = small, poorly fitted or top-dose-only effect, or another doubt; inactive = no such curve, though single readings can be large; an effect the other way counts as inactive or inconclusive.

SMILES	TGFb SMAD3 inh	IL1B secr inh	DT40 TDP1 CPT	HepG2 viability	TDP1 inh	TDP1 cell noCPT
Cc1ccc(-n2c(/C=C/c3ccc(Br)s3)nc3ccccc3c2=O)cc1	?	/	23µM*	-25%	10%	21µM*
CC1=C(O)C(=O)C=C2C1=CC=C1[C@]2(C)CC[C@@]2(C)C3C[C@](C)(C(=O)O)CC[C@@]3(C)CC[C@@]12C (stereo partly drawn)	/	/	1µM*	/	12%	0.82µM*
CC1CC(Cl)CCC1C(=O)OC(C)(C)C (stereo not drawn)	/	/	11%	/	5%	10%
COC(=O)C1=C(c2ccc(OCc3ccccc3)cc2)C[C@@H]2CC[C@H]1N2C(=O)NCCc1ccc(F)cc1	-20%	0	21µM*	-18%	/	?
C[C@H](CO)N1C[C@H](C)[C@@H](CN(C)C(=O)Nc2ccc(C(F)(F)F)cc2)Oc2c(NS(=O)(=O)c3cccs3)cccc2C1=O	-27%	-5	?	-1%	0%	?
CC/C(=N\Nc1ccccc1)c1c(O)n(C)c(=O)n(C)c1=O	-9%	49	?	4%	11%	?
CC(CCC(=O)O)C1CCC2C3CC[C@H]4CC(O)CC[C@@]4(C)C3CC[C@@]12C (stereo partly drawn)	/	/	-8%	/	-5%[56.1 µM]	9%
O=C(Nc1ccc(Br)cc1)c1cccc(S(=O)(=O)N2CCc3ccccc32)c1	?	/	23µM*	-21%	6%[12.3 µM]	16µM*
O=C(N/N=C/c1ccccc1OC(=O)N1CCOCC1)c1cccs1	-21%	126	4.1µM*	-20%	2%	4.6µM*
O=C(Nc1sc2c(c1C(=O)Nc1ccc(Cl)cc1)CCCC2)c1cccs1	-13%	/	5.8µM*	2%	-9%[12.3 µM]	3.7µM*
CCN(CC)CCNC(=O)c1c(C)[nH]c(/C=C2\C(=O)Nc3ccc(F)cc32)c1C	/	/	4.2µM*	/	11%	3.8µM*
CS(=O)(=O)OCC(O)C(O)COS(C)(=O)=O (stereo not drawn)	/	/	13µM*	/	/	11µM*
COc1ccc(NC(=O)CSc2nc(-c3ccco3)cc(C(F)(F)F)n2)cc1OC	?	/	1.5µM*	-19%	-2%	0.92µM*
CC(=O)c1ccc(Oc2ccc(C(=O)c3ccc(C)c(C)c3)cc2[N+](=O)[O-])cc1	7%	-5	8.2µM*	6%	4%	2.3µM*
C=CCN1CC[C@]23c4c5ccc(O)c4O[C@H]2[C@@H](O)C=C[C@H]3[C@H]1C5	/	/	7%	/	/	?
CCCc1cc2c(n1CCO)C(C)C1CN(C(=O)c3ccccc3)C(C)(C(=O)OC)C21 (stereo not drawn)	/	/	/	/	9%	/
ClCCN(CCCl)c1ccc(C2=NCCc3ccccc32)cc1	?	-78*	23µM*	-29%	/	?
C=CCc1ccc(OC)cc1	0%	23	3.7µM*!	-11%	9%	?
CCOc1ccc(CN(CCc2ccc3c(c2)OCO3)Cc2ccc(CC)cc2)cc1	-9%	/	?	-23%	-10%[12.3 µM]	?
CCOc1ccc(N(CC)S(=O)(=O)c2ccc3c(c2)oc(=O)n3C)cc1	18%	18	?	-13%	2%[56.1 µM]	-28%
COC(=O)[C@@]1(Cc2ccccc2)[C@H]2c3cc(C(=O)N(C)C)[nH]c3C[C@H]2CN1C(=O)c1ccccc1	/	/	/	/	12%	/
COc1cc(/C=C(/C)[N+](=O)[O-])ccc1OCc1ccccc1Cl	5µM*	-99*	3.3µM*	7.9µM*	3%	2.9µM*
Oc1ccc2c3c1O[C@H]1c4[nH]c5c(c4C[C@@]4(O)[C@@H](C2)N(CC2CC2)CC[C@]314)C[C@]1(O)[C@H]2Cc3ccc(O)c4c3[C@@]1(CCN2CC1CC1)[C@@H]5O4	/	/	-5%	/	12%[56.1 µM]	-4%
c1ccc(CCN2CCCCC2)cc1	6%	/	2%	5%	/	-2%
Clc1ccc(CSc2nnc(-c3ccccn3)n2Cc2ccco2)cc1Cl	?	-1	?	-22%	/	?
SMILES	TGFb SMAD3 inh	IL1B secr inh	DT40 TDP1 CPT	HepG2 viability	TDP1 inh	TDP1 cell noCPT
O=c1[nH]c(=S)n(CCC2=CCCCC2)c(O)c1/C=N/Nc1ccccc1	-13%	0	-9%	-24%	/	-5%
COc1ccc2cc(C(=O)C3CCCN(C4CCOCC4)C3)ccc2c1 (stereo not drawn)	4%	-15	21µM*	-16%	-2%	13µM*
CN(CC=CCN(C)P(=S)(N1CC1)N1CC1)P(=S)(N1CC1)N1CC1	9%	8	1.6µM*	-11%	/	1.8µM*
CCN1C[C@@]2(COC)C3[C@@H](OC)[C@H]4C1[C@@]3(C1C[C@]3(O)C(OC)[C@H](O)[C@@]4(OC(C)=O)C1[C@H]3OC(=O)c1ccccc1)[C@H](OC)C[C@H]2O (stereo partly drawn)	/	/	/	/	3%	/
CC(C)CCOC(=O)c1c(N)n(CC2CCCO2)c2nc3ccccc3nc12 (stereo not drawn)	11µM*	-65*	?	0%	5%	21µM*
O=C1NO[C@@H]2CN[C@@H](C(=O)O)[C@H]12	/	/	/	/	4%	/
CCc1cccc(NC(=O)c2ccc(NC(=O)N3CCSc4ncccc43)cc2)c1	0%	/	21µM*	2%	6%	16µM*
Cc1ccc(S(=O)(=O)N(C)C[C@H]2Oc3c(NC(=O)Nc4cccc5ccccc45)cccc3C(=O)N([C@@H](C)CO)C[C@@H]2C)cc1	?	?	16µM*	-4%	0%	?
CC1=C2C3OC(=O)C(C)C3CC[C@@]2(C)C=CC1=O (stereo partly drawn)	5%	11	7%	0%	14µM*!	4%
c1ccc2c(c1)CCCC2	/	/	/	/	11%	/
Cc1cccc(-n2c(O)c(C=Nc3ccc(Br)cn3)c(=O)[nH]c2=O)c1	-18%	11	10µM*	3%	0%	16µM*
C[C@H](CCC(=O)O)[C@H]1CC[C@@H]2[C@H]3[C@@H](CC[C@@]21C)[C@]1(C)CC[C@H](O)C[C@@H]1C[C@@H]3O	/	/	/	/	7%[56.1 µM]	/
CCC(c1nnnn1Cc1ccccc1)N1CCC2(CC1)C(=O)NCN2c1ccccc1 (stereo not drawn)	?	18	?	3%	/	?
CC(=O)C1CCC2C3C(N4CC4)CC4=CC(=O)CCC4(C)C3CCC12C (stereo not drawn)	-5%	-2	3.7µM*	2%	/	4.6µM*

Compound activity (PubChem BioAssay)
